Assay outcomes: PubChem BioAssay, National Center for Advancing Translational Sciences (NCATS)
A selection: hits, their analogues and other compounds. The true share with any hit is near 2.4%.
Cruzain Triton: inhibitors of Trypanosoma cruzi cruzain with detergent | hit rate 0.43% among 200,000 | purified cruzain, Z-FR-AMC fluorescence, 0.01% Triton | Potency, µM, hits mostly inhibitors | AID 1478; further: nearly all actives have a fitted effect of over 40% in size
Target sequence (P25779 123-467 limits assumed): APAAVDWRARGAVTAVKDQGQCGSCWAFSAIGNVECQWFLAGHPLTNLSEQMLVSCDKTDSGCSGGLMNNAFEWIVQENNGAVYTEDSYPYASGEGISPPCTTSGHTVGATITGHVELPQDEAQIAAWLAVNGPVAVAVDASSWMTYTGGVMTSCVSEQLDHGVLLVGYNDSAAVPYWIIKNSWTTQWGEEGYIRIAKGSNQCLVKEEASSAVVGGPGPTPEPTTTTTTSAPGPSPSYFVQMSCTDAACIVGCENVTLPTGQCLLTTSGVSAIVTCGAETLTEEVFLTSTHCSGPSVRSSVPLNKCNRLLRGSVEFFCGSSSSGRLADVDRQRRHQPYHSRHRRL
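Compounds were screened in titration against cruzain (1.5 nM) with 0.01% Triton X-100 to counter colloidal aggregation. Activity was the AMC fluorescence increase over 60 s after adding 2 uM Z-FR-AMC at pH 5.5.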
Cruzain inh noDet: inhibitors of Trypanosoma cruzi cruzain without detergent; P25779; purified cruzain, Z-FR-AMC fluorescence, no detergent; Potency, µM, hits mostly inhibitors; hit rate 2.3% among 200,000; further: nearly all actives have a fitted effect of over 40% in size
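Detergent-free condition (0.00005% Triton X-100) in acetate buffer pH 5.5 with DTT. 1.5 nM enzyme and compound were pre-mixed 15 min, then 2 uM Z-FR-AMC substrate added; reaction progress from fluorescence change between first and third reads (60 s).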
Papain counter: counter-screen for cruzain inhibitors: papain inhibition; shares compounds with Cruzain Triton; purified papain, Z-FR-AMC fluorescence cleavage; AID 2161; Potency, µM, hits mostly inhibitors; hit rate 41% among 410; further: nearly all actives have a fitted effect of over 35% in size
A number is an active result; i = inactive; ? = inconclusive; nt = no result given. The call rests on the fitted dose curve; in most records, active means well fitted curve in the direction sought with a large enough effect; inconclusive means small, poorly fitted or top-dose-only effect, or another doubt; inactive means no such curve, though single readings can be large; an effect the other way counts as inactive or inconclusive.

SMILES	Cruzain Triton	Cruzain inh noDet	Papain counter
Cc1noc(/C=C/c2cccs2)c1S(=O)(=O)N1CCC(C(=O)Nc2ccc(F)c(Cl)c2)CC1	i	?	nt
Cc1cc2nc(NC3=NCN(CCN4CCOCC4)CN3)nc(C)c2cc1C	i	i	nt
COc1ccccc1C(=O)Nc1ccccc1OCc1cc(=O)n2c(C)csc2n1	i	i	nt
CC1=C(/C=C\C(=O)O)C(C)(C)CCC1	i	i	nt
CC(C)(C)C(=O)OCc1cc(=O)n2nc(C3CCCCC3)sc2n1	i	i	nt
O=C1c2[nH]nc(-c3ccccc3O)c2C(c2ccc(Cl)cc2)N1CCc1ccccc1 (stereo not drawn)	i	?	nt
N#Cc1cccc(NC(=O)N2CC3(CCN(C(=O)c4ccco4)CC3)C2)c1	i	i	nt
Cn1cc(S(=O)(=O)N2CCCCC2)cc1C(=O)NCc1ccc(Cl)cc1	10µM	?	i
Cc1cccc(-c2nc3ccccc3n2Cc2ccccc2)c1	i	i	nt
CCOC(=O)N1CCC(=C2c3ccc(Cl)cc3CCc3cccnc32)CC1	i	?	i
COc1ccccc1-c1cc(-c2cc(Cl)ccc2O)n[nH]1	i	25µM	nt
CCOc1ccc(Nc2nc3ccccc3n3nnnc23)cc1	i	i	nt
O=[N+]([O-])c1cc(S(=O)(=O)Nc2cccc(C(F)(F)F)c2)ccc1-n1nnc2ccccc21	3.98µM	10µM	28.2µM
COC(=O)c1ccccc1NC(=O)c1ccc(COc2ccccc2)o1	i	i	nt
CC(C)(CCc1nc2ccccc2[nH]1)C(=O)O	i	i	nt
O=c1cc(-c2ccccc2F)nc(-c2ccccc2F)o1	4.5µM	7.9µM	i
COc1ccc(N2CCN(Cc3cc(=O)oc4ccc(C)cc34)CC2)cc1	i	?	nt
COc1ccc(-c2cc(C)nc(SCc3cccc(C(=O)O)c3)n2)cc1	i	i	nt
COc1cccc(/C=C/c2nc(C#N)c(N3CCCCCC3)o2)c1	i	i	nt
Cn1c(=O)n(CC(=O)O)c(=O)c2c1nc1n2CCCN1c1ccc(Cl)cc1	i	i	nt
COc1cccc(Nc2ncc3nc(-c4ccccc4)c(=O)n(Cc4cccs4)c3n2)c1	i	5µM	nt
COc1ccc(NC(=O)COC(=O)c2ccc(OCc3ccc(Cl)cc3Cl)c(OC)c2)c(OC)c1	i	?	nt
Nc1ncnc2c1ncn2[C@H]1O[C@@H](C(=O)O)[C@@H](O)[C@H]1O	i	i	nt
Cc1cc(C)cc(OCCn2c(CCNC(=O)C3CCCCC3)nc3ccccc32)c1	1.8µM	i	i
CCCn1c2ccc(F)cc2c2nnc(SCCN3CCCCC3)nc21	2µM	2µM	12.6µM
SMILES	Cruzain Triton	Cruzain inh noDet	Papain counter
Cc1ccc2c(c1)C(c1ccc([N+](=O)[O-])cc1)=NNC(c1ccc(Br)cc1)=N2	i	?	nt
O=C(NCc1ccco1)c1ccc2nc3sc4c(c3c(=O)n2c1)CCCC4	10µM	i	25µM
CCOc1ccc(C(=O)Nc2cccc(-c3cc4ccccc4oc3=O)c2)cc1[N+](=O)[O-]	i	?	nt
N#CCc1ccccc1[N+](=O)[O-]	i	i	nt
Cc1cccc(NC(=O)CSc2nc3ccc(NC(=O)CSc4nnnn4-c4ccccc4)cc3s2)c1C	i	?	nt
Cc1ccc(S(=O)(=O)c2nnn3c2nc(NC(C)c2ccccc2)c2sccc23)cc1 (stereo not drawn)	i	i	nt
COc1ccc2[nH]c(=O)c(CN(Cc3nnnn3Cc3ccco3)C3CCCCC3)cc2c1	7.1µM	7.9µM	i
COC(=O)[C@H]1C[C@@H]2CC[C@@H](O)C[C@@H]2N1Cc1c(F)cccc1Cl	i	i	nt
CCc1cc2c(=O)[nH]c(-c3ccncc3)nc2s1	8.91µM	?	i
O=C(CNC(=O)C1CCCCC1)OCC(=O)c1ccc(F)cc1	nt	nt	15.8µM
COc1nc(C#N)nc(N2CCCC2)n1	nt	nt	3.98µM
COc1ccc(C2C(=O)N(C3CCC(C)CC3)CC(=O)N2CCC2=CCCCC2)cc1OC (stereo not drawn)	i	i	nt
O=C(c1cc(Cl)cc(Cl)c1)N1CCOCC1	i	i	nt
OCCN1CCOCCN(CCO)CCOCC1	i	i	nt
Cc1ccc(NC(=O)c2cncc(Br)c2)c([N+](=O)[O-])c1	i	i	nt
COc1ccc(CCNc2nc3ccccc3n3nnnc23)cc1OC	i	i	nt
COCCNC(=O)c1ccc2c(c1)N(Cc1cc(C)ccc1C)C(=O)c1ccccc1S2=O (stereo not drawn)	i	?	nt
Cc1cccc(-c2nc3c4ccccc4n(CC(=O)Nc4cccc(F)c4)c(=O)n3n2)c1	i	i	nt
COc1ccccc1NS(=O)(=O)c1cccc(C(=O)N/N=C/c2ccc(N3CCOCC3)cc2)c1	i	?	nt
O=C(Nc1ccc(Br)cc1)c1cc(S(=O)(=O)N2CCc3ccccc32)ccc1F	i	i	nt
COc1nc(N=C(N)N)nc2ccc(C)cc12	i	i	nt
Cc1ccccc1CN1C(=O)C(O)(CC(=O)c2cccc(Br)c2)c2ccccc21 (stereo not drawn)	i	i	nt
Cc1nc(NC2CCCCC2)c2nc(-c3ccccc3)n(CCCN3CCCCC3C)c2n1 (stereo not drawn)	i	i	nt
O=C(CNC(=O)C1CCCCC1)OCC(=O)c1ccccc1	nt	nt	16µM
